Data as given in PubChem BioAssay (NCI).
About 83,000 compounds went through this panel and 20% of them were active in at least one assay; those are over-represented in the sample as a whole.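 Method: cells in 96-well plates; compound added at one concentration; 48 h incubation; percent growth measured; values under 10 scored active.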 Values without a mark were called inactive. Activity calls are given as the source filed them.

Legend:
Experiment in all cases: NCI-60 one-dose screen, 48 h (100 = growth as untreated, 0 = no growth, -100 = all killed)
Conditions in all cases: 10 µM unless noted
[1] = test system: HCT-15 colon
[2] = test system: HT29 colon
[3] = test system: SNB-75 CNS
[4] = test system: SNB-19 CNS
[5] = test system: U251 CNS
[6] = test system: PC-3 prostate
[7] = test system: SK-MEL-5 melanoma
[8] = test system: UACC-62 melanoma
[9] = test system: LOX IMVI melanoma
[10] = test system: SK-MEL-2 melanoma
[11] = test system: EKVX NSCLC
[12] = test system: SN12C renal
[13] = test system: UO-31 renal
[14] = test system: TK-10 renal
[15] = test system: ACHN renal
[16] = test system: CAKI-1 renal
[17] = test system: A498 renal
[18] = test system: CCRF-CEM leukemia
[19] = test system: MOLT-4 leukemia
[20] = test system: SK-MEL-28 melanoma

Row | SMILES | growth [1] | growth [2] | growth [3] | growth [4] | growth [5] | growth [6] | growth [7] | growth [8] | growth [9] | growth [10] | growth [11] | growth [12] | growth [13] | growth [14] | growth [15] | growth [16] | growth [17] | growth [18] | growth [19] | growth [20] [%]
1 | C#Cc1nc(C(=O)NCCC(=O)Nc2ccc(NC(=O)c3ccc(/C=C/C(=O)c4nccn4C)cc3)cc2)cs1 | 16.7% | 2.68% (active) | 56.6% | 35.1% | 3.44% (active) | 42.5% | 87% | 38.6% | -90.1% (active) | 100% | 65.3% | 14.4% | 30.7% | 69.9% | -67.5% (active) | 38.9% | 90.5% | -21.2% (active) | 19.9% | 
2 | CS(=O)(=O)Nc1cc(-c2ccc3ncc(C#N)c(NCc4ccccc4F)c3c2)cnc1Cl | 8.34% (active) | 11% | 26.3% | 12.8% | 11.5% | 6.54% (active) | -93.6% (active) | -20.7% (active) | -41.9% (active) | -52.3% (active) | 0.584% (active) | 16.8% | 4.65% (active) | -11.1% (active) | 10.9% | -8.09% (active) | -42.9% (active) | 13.3% | -15.8% (active) | 
3 | COC(=O)c1[nH]nc2c1C1(C(=O)c3cccc4cccc1c34)C(C#N)=C(N)O2 (centres undefined) | 99.4% | 105% | 80.4% | 97.2% | 105% | 83.9% | 98.6% | 91.8% | 97.7% | 105% | 89.9% | 100% | 73.4% | 122% | 99.6% | 79.7% | 82.1% | 106% | 111% | 
4 | COc1cc(-c2nc(SC(C)C)n(C(C)C)c(=O)c2C#N)ccc1OCc1ccccc1 | 73.8% | 91.2% | 82.4% | 83.8% | 32.7% | 73.1% |  | 90.4% | 62.1% |  | 81.3% | 16.2% | 56.8% | 42.1% | 32.5% | 54.8% |  | 33% | 22.1% | 96.8
5 | O=C(NNc1nc2cc(F)ccc2n2c(CN3CCCC3)ccc12)c1cnccn1 | 23% | 24% | 65% | 25.2% | 19.8% | 21.4% | 22.3% | 17.9% | 3.56% (active) | 46% | 7.62% (active) | 21% | 18.7% | 40.2% | 13.3% |  | -1.87% (active) | 6.67% (active) | 1.81% (active) | 
6 | COc1cccc(C(=O)Nc2cccc(C#Cc3cccc4[nH]nc(N)c34)c2)c1 | 28.9% | 37.5% | 3.74% (active) | 98.5% | 68% | 32.7% |  | 57.6% | 37% |  | 80.9% | 71.6% | 56.4% | 96.5% | 51% | 52.4% |  | 28.5% |  | 67.7
7 | COc1cc(OC)c(S(N)(=O)=O)cc1C(=O)/C=C/c1ccc(C)cc1 | 6.96% (active) | 9.47% (active) | 1.82% (active) | 33.3% | 14.5% | 19.1% |  | 33.8% | 1.84% (active) |  | 45.6% | 11.4% | 34.7% | 25.5% | 29.7% | 21.9% |  | 16.7% | 21.1% | 58.7
8 | NS(=O)(=O)c1ccc(Nc2nc(N/N=C/c3c[nH]c4ccccc34)nc(Nc3ccccc3)n2)cc1 | 75.5% | 31.6% | 70.8% | 56.7% | 28.1% | 26% | 39.8% | 38.3% | -10.6% (active) | 67.3% | 67.4% | 40.2% | 49.2% | 94.7% | 81.2% | 53.9% | 51.2% | 12.9% |  | 
9 | Cc1ccc2c(c1)C(=O)/C(=C/c1cccc(F)c1)S2 | 100% | 104% | 106% | 96.9% | 101% | 86.4% |  | 83.7% | 114% |  | 98.5% | 101% | 88.4% | 123% | 102% | 85.8% |  | 104% | 106% | 101
10 | Cc1nn(-c2ccccc2)c2ncnc(N/N=C/c3ccccc3O)c12 | 21.3% | 24.6% | 5.46% (active) | 17.5% | 11.2% | 25.9% | -70.2% (active) | -11.2% (active) | 2.3% (active) | 35.4% | 23.7% | 8.87% (active) | -25.8% (active) | 40.6% | 3.52% (active) | 3.12% (active) | 58.4% | 8.92% (active) | 14.3% | 
11 | CN1CCC(n2cc(Nc3ncc4c(=O)n(-c5c(Cl)cccc5Cl)cc(Br)c4n3)cn2)CC1 | 17.1% | 6.54% (active) | 17.1% | 41.7% | 27.6% | 51.3% |  | 77.8% | 11.9% |  | 57.4% | 20.7% | 22.2% | 47% | 24% | 20% |  | 8.75% (active) | 13% | 63.4
12 | Nc1nc(-c2cccc([N+](=O)[O-])c2)c(N=Nc2ccc(Br)cc2)s1 | 0.133% (active) | 30.1% | -27.9% (active) | 29.9% | -89.3% (active) | 2.83% (active) | -38.5% (active) | -37.8% (active) | -84% (active) |  | 8.7% (active) | -26.8% (active) | -80.3% (active) | -96.2% (active) | -96.7% (active) | -87.9% (active) |  | 31.9% | 29.5% | 
13 | N=c1c2cc(-c3ccccc3)oc2ncn1/N=C/c1ccc(Cl)cc1 | 56.8% | 98.7% | 88.7% | 86.5% | 66.4% | 82.2% | 91.2% | 90.6% | 63.3% | 101% | 84.7% | 62.6% | 94% | 112% | 34.3% | 97.7% | 99.7% | 71.2% | 88.2% | 
14 | CC[C@H](CO)Nc1ccc2ncc(C#Cc3cncc(C(=O)Nc4ccc(CN5CCN(C)CC5)c(C(F)(F)F)c4)c3)n2n1 | -38.1% (active) | -35.6% (active) | -91.3% (active) | -22.4% (active) | -85.3% (active) | -31.7% (active) | -95.4% (active) | -57.7% (active) | -98.8% (active) | -97.7% (active) | -64.3% (active) | -65.1% (active) | -83.3% (active) | -57% (active) | -98.6% (active) | -79.7% (active) | -99.4% (active) | 1.55% (active) | -3.11% (active) | 
15 | CCN1CCN(Cc2ccc(C(=O)Nc3ccc(C)c(Oc4ccc(-c5[nH]nc6ncnc(N)c56)cc4)c3)cc2C(F)(F)F)CC1 | 68.6% | 17% | 95.8% | 101% | 89.4% | 70.7% | 76.1% | 89.1% | 57.2% | 90% | 106% | 86.5% | 84.4% | 117% | 91.9% | 88.3% | 98.4% | 31% | 67.4% | 
16 | NS(=O)(=O)c1ccc(-n2cc(-c3cccc(NC(=O)c4ccc(N5CCOCC5)c(C(F)(F)F)c4)c3)nn2)cc1 | 39.3% | 61% | 65.2% | 62.9% | 54.2% | 23.5% |  | 30.5% | 9.34% (active) |  | 74.1% | 43.9% | 26.7% | 98.6% | 43.5% | 51.1% |  | 20.3% | 11% | 54.7
17 | COc1ccc(CCN2C(=O)CSC2=S)cc1 | 56.9% | 104% | 94.6% | 96.6% | 102% | 88.8% |  | 94.2% | 30.3% |  | 96% | 88.8% | 92% | 65.1% | 99.1% | 82.1% |  | 75.3% | 94.6% | 93.9
